Only some compounds are listed: those with a hit (about 3.7% of all), similar ones and a draw of the others.
TGFb inhibitor: qHTS for Inhibitors of TGF-b; HepG2 CAGA-GFP TGF-b/SMAD3 reporter, GFP fluorescence, 18 h; TGF-beta stimulated, 500 pg/mL final; Potency, µM (titrated, usually from 46.1 µM), inactives show top-dose activity, negative = inhibition, most hits filed as inhibitors; actives 1.2% (n = 410,000); AID 588855, 2011; also: % is scaled to controls: 0 for no effect and ±100 for the full control effect; nearly all actives have a fitted effect of over 65% in size
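Cell-based qHTS in HEPG2 carrying a CAGA-GFP Smad reporter; compounds added before 500 pg/mL final TGF-beta, 18 h incubation at 37 degrees C, GFP fluorescence quantified per cell by imaging cytometry.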
HepG2 tox-1: qHTS for Inhibitors of TGF-b: Cytotox Counterscreen; HepG2 CAGA-GFP viability, ATP luminescence, 18 h; Potency, µM (series often up to 46.1 µM), inactives show at the highest dose activity change, negative = cytotoxicity, actives largely listed as cytotoxic; actives 0.76% (n = 410,000)
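HepG2 CAGA-GFP cells (1000/well, DMEM with 1% FBS) received compound, then TGF-beta at 500 pg/mL final, and were incubated 18 hours at 37 degrees C. Viability was read by CellTiter-Glo luminescence. Media-only wells were set as complete cell-killing and DMSO as no toxicity.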
GLP1R ag: qHTS of GLP-1 Receptor Agonists; Glucagon-like peptide 1 receptor (Homo sapiens), P43220; HEK293 GLP-1R CRE-luciferase, luminescence, 4-6 h; cells express a hypersensitive GLP-1R form; Potency, µM (series often up to 45.6 µM), inactives show at the top dose activation, actives largely listed as activators; actives 0.007% (n = 380,000); AID 624172, 2012; also: % of control where 0% means no effect
Target sequence (P43220 whole entry, looked up): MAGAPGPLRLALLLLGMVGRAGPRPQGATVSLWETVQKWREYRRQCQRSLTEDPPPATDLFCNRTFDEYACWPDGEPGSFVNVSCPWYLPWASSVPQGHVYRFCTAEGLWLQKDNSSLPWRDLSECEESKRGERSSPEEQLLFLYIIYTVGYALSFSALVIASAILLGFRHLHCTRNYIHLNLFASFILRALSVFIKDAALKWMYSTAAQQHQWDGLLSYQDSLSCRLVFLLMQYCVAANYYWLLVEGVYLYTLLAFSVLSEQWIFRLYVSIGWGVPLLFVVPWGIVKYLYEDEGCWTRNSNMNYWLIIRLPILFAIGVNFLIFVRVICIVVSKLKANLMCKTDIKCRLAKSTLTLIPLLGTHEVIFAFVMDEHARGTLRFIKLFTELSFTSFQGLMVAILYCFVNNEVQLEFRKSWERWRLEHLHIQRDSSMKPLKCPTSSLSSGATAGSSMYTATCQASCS
GLP-1R inv ag: qHTS of GLP-1 Receptor Inverse Agonists (Inhibition Mode); HEK293 GLP-1R CRE-luciferase, luminescence, 24 h; GLP-1R form is constitutively active; Potency, µM (doses to about 38.3 µM), for inactives: at the top dose activity change, negative = inhibition, actives largely listed as inhibitors; actives 1.6% (n = 410,000); also: % is scaled to controls: 0 for no effect and ±100 for the full control effect; nearly all actives have a fitted effect of over 55% in size
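qHTS in 1536-well format: reporter HEK293 cells expressing constitutive GLP-1R activity in DMEM + 10% Nu serum, 24 hr with compounds at 37 deg C, luminescence read after 12 min with detection reagent.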
ATXN2 expr inh: Primary qHTS for Inhibitors of ATXN expression; HEK-293 ATXN2-luciferase reporter, luminescence, 24 h; Potency, µM (titrated, usually from 57 µM), for the others: top-dose activity change, negative = inhibition, hits mostly inhibitors; actives 0.72% (n = 360,000); AID 1745845, 2022; also: % is scaled to controls: 0 for no effect and ±100 for the full control effect; nearly all actives have a fitted effect of over 55% in size
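qHTS (up to 57 uM final) was run with 24 h compound exposure of reporter cells at 37 °C. Each well was multiplexed: SteadyGlo luminescence measured ATXN2-luciferase expression after a fluorogenic Gly-Phe-AFC viability readout (25 uM final).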
S2 tox: Viability Counterscreen for Primary qHTS for Inhibitors of ATXN expression; actives 0.49% (n = 400,000); Potency, µM (top dose mostly 56.7 µM), most hits filed as cytotoxic; S2 cells (HEK-293 line with an ATXN2-luciferase reporter) viability, CellTiter-Fluor protease fluorescence, 24 h; also: nearly all actives have a fitted effect of over 40% in size
TGFb CAGA inh: qHTS for Inhibitors of TGF-b: Confirmation of Cherry Picks; HepG2 CAGA-GFP TGF-b reporter, GFP fluorescence, 18 h; cells stimulated with TGF-beta, 500 pg/mL; Potency, µM (series often up to 46.1 µM), without a hit: at the top dose activity, negative = inhibition, usual class: inhibitors; shares compounds with TGFb inhibitor; actives 63% (n = 1,600); also: % is scaled to controls: 0 for no effect and ±100 for the full control effect; nearly all actives have a fitted effect of over 65% in size
HepG2 tox-2: qHTS for Inhibitors of TGF-b: Cytotox Counterscreen for Cherry Picks | shares compounds with TGFb inhibitor | Potency, µM (highest dose often 46.1 µM), without a hit: at the highest dose activity, negative = cytotoxicity, usual class: inhibitors | AID 720535, 2013 | actives 27% (n = 1,600) | HepG2 CAGA-GFP viability, ATP luminescence, 18 h; cells stimulated with TGF-beta, 500 pg/mL; also: % is scaled to controls: 0 for no effect and ±100 for the full control effect; nearly all actives have a fitted effect of over 70% in size
TGFb CCL64 inh: qHTS for Inhibitors of TGF-b: CCL64 Cells Orthogonal Assay for Cherry Picks; shares compounds with TGFb inhibitor; CCL64 CAGA-GFP reporter, TGF-b stimulated, GFP fluorescence, 18 h; Potency, µM (series often up to 46.1 µM), for inactives: at the highest dose activity, negative = inhibition, actives largely listed as inhibitors; actives 41% (n = 1,600); AID 720536, 2013; also: nearly all actives have a fitted effect of over 65% in size
COP TGFb inh: qHTS for Inhibitors of TGF-b: Hit Validation in HepG2 Cells using COP promoter; Potency, µM (top dose mostly 46.1 µM), for the others: at the top dose activity, negative = inhibition, most hits filed as inhibitors; HepG2 COP-GFP TGF-b reporter, GFP fluorescence, 18 h; cells stimulated by added recombinant TGF-beta; shares compounds with TGFb inhibitor; actives 3% (n = 1,600); also: nearly all actives have a fitted effect of over 70% in size
* marks the source's active call; other numbers are inactive results; i = inactive; ? = inconclusive; / = no result shown. Calls follow the shape of the dose curve; as a rule, active = well fitted curve in the direction sought with a large enough effect; inconclusive = small, poorly fitted or top-dose-only effect, or another doubt; inactive = no such curve, though single readings can be large; an effect the other way counts as inactive or inconclusive. Potency is read from the fitted curve at half-maximal effect.

SMILES | TGFb inhibitor | HepG2 tox-1 | GLP1R ag | GLP-1R inv ag | ATXN2 expr inh | S2 tox | TGFb CAGA inh | HepG2 tox-2 | TGFb CCL64 inh | COP TGFb inh
O=[N+]([O-])c1cc(Cl)ccc1N1CCN(c2ccccc2O)CC1 | 7.1µM* | -11% | 19% | ? | -11% | ? | ? | -6% | -7% | -3%
Cc1cc(/C=N/NC(N)=S)c(C)n1-c1cccc(Cl)c1 | 11µM* | -19% | 8% | ? | -19% | ? | 15µM* | -24% | 16µM* | 44%
Cc1cccc(C)c1N(CC(O)Cn1c2ccccc2c2ccccc21)S(C)(=O)=O (stereo not drawn) | 10µM* | -69% | 7% | -17% | ? | ? | 23µM* | ? | 23µM* | 63%
CCn1cc(C(=O)OCC(=O)Nc2cc(Cl)ccc2OC)c(=O)c2ccc(C)nc21 | 7% | -2% | -4% | 5% | 7% | i | / | / | / | /
C(=Nc1cnc2ccccc2c1)c1ccnc2ccccc12 | -2% | 5% | / | / | / | / | / | / | / | /
c1coc(-c2ccccc2CN2CCOc3ccc(CN4CCOCC4)cc3C2)c1 | / | / | / | / | / | i | / | / | / | /
CCOC(=O)C(=O)CCc1ccccc1 | / | / | / | / | 3% | i | / | / | / | /
COc1cc2c(cc1OC)[C@@H](Cc1cc(OC)c(OC)c(OC)c1)[N@+](C)(CCCOC(=O)CC/C=C/CCC(=O)OCCC[N@+]1(C)CCc3cc(OC)c(OC)cc3[C@H]1Cc1cc(OC)c(OC)c(OC)c1)CC2 | / | / | 0% | / | / | / | / | / | / | /
Cc1ccc(Cc2c(-c3ccc(Cl)cc3)nc3cc(C)c(Br)c(C)n23)cc1 | 11µM* | -21% | 2% | ? | 5% | i | 21µM* | -24% | -18% | -7%
Cn1c(SCC(=O)NCc2ccco2)nnc1-c1cccc(NC(=O)c2ccccc2)c1 | -8% | -24% | / | / | / | / | / | / | / | /
CC[C@]12c3[nH]c4cc(-c5ccco5)ccc4c3CCN1C(=O)[C@@H](CC(=O)NCC13CC4CC(CC(C4)C1)C3)C[C@@H]2C(=O)N1CCN(C(=O)c2ccco2)CC1 | 13µM* | 0% | 0% | ? | ? | ? | ? | -20% | ? | 28%
COc1ccc(Nc2nnc(-c3ccccc3)c3ccccc23)cc1C(=O)N1CCCCC1 | -27% | -12% | 15% | ? | 0% | i | / | / | / | /
Cc1cc(/C=N/NC(N)=S)c(C)n1-c1ccc(Br)cc1 | 13µM* | -20% | -1% | ? | -18% | ? | 10µM* | ? | ? | 34%
COc1cccc(CNc2ncnc3sc(C(=O)N4CC5CCC4C5)c(C)c23)c1OC (stereo not drawn) | / | / | / | / | / | i | / | / | / | /
O=C(Nc1ccc(F)cc1)Nc1csc2ccccc12 | 14µM* | -27% | -2% | ? | 13% | i | ? | ? | ? | 23%
N=C(N)c1ccc(OCCCOc2ccc(C(=N)N)cc2Br)c(Br)c1 | / | / | -1% | / | / | i | / | / | / | /
O=C(Nc1cccc(Cl)c1)Nc1csc([N+](=O)[O-])c1 | ? | 10µM* | -2% | 6.3µM* | ? | ? | 10µM* | 16µM* | 9.2µM* | 76%
CCCN1CCC(=O)N(CCSc2ccc(Br)cc2)CC1 | -17% | -29% | / | / | / | / | / | / | / | /
O=[N+]([O-])c1ccc(N/N=C/c2cccnc2)cc1 | 10µM* | -14% | 1% | ? | -1% | i | 10µM* | ? | 5% | 27%
Cc1ccc(CS(=O)(=O)c2ncc(Cl)c(C(=O)Nc3ccc(OC(F)F)cc3)n2)cc1 | 10µM* | 18µM* | -5% | ? | ? | ? | 8.2µM* | 16µM* | 3.3µM* | ?
COc1cccc(-c2cnc(-c3ccncc3)nc2C2CCN(C(=O)Cc3csc(C)n3)CC2)c1 | / | / | / | / | / | i | / | / | / | /
CC(NC(=O)C1CCCN1S(=O)(=O)c1ccccc1)c1ccccc1 (stereo not drawn) | ? | -28% | 0% | -6% | -13% | i | ? | 7% | 9% | 1%
COc1cc(NC(=O)CSc2ccc(-c3sc(-c4ccccc4)nc3C)nn2)cc(OC)c1 | 2% | -1% | / | 5% | / | / | / | / | / | /
C/C(=N\NC(=O)c1ccccc1-n1cccc1)c1ccccn1 | 14µM* | -36% | 1% | ? | / | 2.8µM* | 10µM* | ? | ? | 21%
CS(=O)(=O)c1ccc(C(=O)OCC(=O)NC(=O)C2CCCCC2)cc1[N+](=O)[O-] | 10µM* | -116% | -3% | 4% | / | / | 12µM* | ? | ? | ?
CCCS(=O)(=O)NCc1c(C)ncc2c1CCN(C(=O)c1cccc(Cl)c1F)C2 | / | / | / | / | / | i | / | / | / | /

High-throughput results: PubChem BioAssay, National Center for Advancing Translational Sciences (NCATS)
